Reference: the supplement of paper PMC8253809

System: SUDIPGVI (diffuse intrinsic pontine glioma line)
Assay: growth inhibition (% activity, log2 RLU normalised to DMSO / staurosporine); higher = more growth inhibition
Settings: 33 µM
Summary of the method: (§1)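 In triplicate, pHGG cell lines and H9-derived neural stem cells were treated for 7 days at 37 °C, 5% CO2 with approved drugs at a single final concentration of about 33 μM, added by pin tool. CellTiter-Glo luminescence, after log2 transformation, was normalised on each plate to % activity between solvent and positive control wells. Growth inhibition is reported as the median across replicates.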

Compared with Cc1ccc(-c2cc(C(F)(F)F)nn2-c2ccc(S(N)(=O)=O)cc2)cc1, O=C(O)c1ccc(-n2nc(-c3ccccc3O)nc2-c2ccccc2O)cc1 is lower in growth inhibition: 1.64% for the first, -6.58% for the second.

Going from CC(C)(C)C(=O)OCOP(=O)(COCCn1cnc2c(N)ncnc21)OCOC(=O)C(C)(C)C to Nc1nc2c(ncn2COC(CO)CO)c(=O)[nH]1, the growth inhibition falls from 2.68% to -0.103%.

Compared with NCCNCCNCCNCCN, CCCCCCNC(=O)n1cc(F)c(=O)[nH]c1=O is lower in growth inhibition: 4.87% for the first, 3.57% for the second.

Going from CC(=O)[C@H]1CC[C@H]2[C@@H]3CC=C4C[C@@H](O)CC[C@]4(C)[C@H]3CC[C@]12C to C=C1/C(=C\C=C2/CCC[C@]3(C)[C@@H]([C@H](C)CCCC(C)C)CC[C@@H]23)C[C@@H](O)C[C@@H]1O, the growth inhibition rises from -0.676% to 1.52%.

Compared with CC[C@H](C)C(=O)O[C@H]1C[C@@H](C)C=C2C=C[C@H](C)[C@H](CC[C@@H]3C[C@@H](O)CC(=O)O3)[C@H]21, CCOC(=O)C1=C[C@@H](OC(CC)CC)[C@H](NC(C)=O)[C@@H](N)C1 is higher in growth inhibition: -6.1% for the first, 0.0268% for the second.

Going from CC(C)/N=c1\cc2n(-c3ccc(Cl)cc3)c3ccccc3nc-2cc1Nc1ccc(Cl)cc1 to Cn1c(CNc2ccc(C(=N)N)cc2)nc2cc(C(=O)N(CCC(=O)O)c3ccccn3)ccc21, the growth inhibition falls from 5.83% to 0.719%.

Compared with COc1ccc(O)cc1, C=C[C@H]1CN2CC[C@H]1C[C@H]2[C@H](O)c1ccnc2ccc(OC)cc12 is higher in growth inhibition: -3.4% for the first, 4.23% for the second.

Compared with C[C@@H](NCCCc1cccc(C(F)(F)F)c1)c1cccc2ccccc12, CC(=O)SCC(Cc1ccccc1)C(=O)NCC(=O)OCc1ccccc1 (stereo not drawn) is lower in growth inhibition: -0.119% for the first, -1.57% for the second.

Going from NCCS(=O)(=O)O to Cc1cc2c(cc1S(N)(=O)=O)S(=O)(=O)CCC2, the growth inhibition rises from 0.882% to 2.41%.

Going from O=C(O)C1=CO[C@@H](O[C@@H]2O[C@H](CO)[C@@H](O)[C@H](O)[C@H]2O)[C@@H]2C(CO)=CC[C@H]12 to COc1cccc2c1C(=O)c1c(O)c3c(c(O)c1C2=O)C[C@@](O)(C(C)=O)C[C@@H]3O[C@H]1C[C@H](N)[C@H](O)[C@H](C)O1, the growth inhibition rises from -7.67% to 46.8%.

Going from O=C1[C@H](CC[C@H](O)c2ccc(F)cc2)[C@@H](c2ccc(O)cc2)N1c1ccc(F)cc1 to O=C(c1ccc(OCCN2CCCCC2)cc1)c1c(-c2ccc(O)cc2)sc2cc(O)ccc12, the growth inhibition rises from -5.97% to -4.3%.

First: CCCCC(=O)N(Cc1ccc(-c2ccccc2-c2nnn[nH]2)cc1)[C@H](C(=O)O)C(C)C
Second: CCOc1nc2cccc(C(=O)OCc3oc(=O)oc3C)c2n1Cc1ccc(-c2ccccc2-c2noc(=O)[nH]2)cc1
The growth inhibition of the first is higher: -0.599% for the first, -4.87% for the second.

Compared with O=c1[nH]cc(F)c(=O)[nH]1, Nc1cccc2c1C(=O)N(C1CCC(=O)NC1=O)C2=O (stereo not drawn) is lower in growth inhibition: 4.5% for the first, 0.743% for the second.

First: CN(C)C/C=C/C(=O)Nc1cc2c(Nc3ccc(F)c(Cl)c3)ncnc2cc1O[C@H]1CCOC1
Second: COc1cc2nccc(Oc3ccc(NC(=O)C4(C(=O)Nc5ccc(F)cc5)CC4)cc3)c2cc1OC
The growth inhibition of the first is lower: -0.744% for the first, 5.98% for the second.

Going from COc1cc(C(=O)NS(=O)(=O)c2ccccc2C)ccc1Cc1cn(C)c2ccc(NC(=O)OC3CCCC3)cc12 to CC(C)CN(C[C@@H](O)[C@H](Cc1ccccc1)NC(=O)O[C@H]1CCOC1)S(=O)(=O)c1ccc(N)cc1, the growth inhibition falls from 1.76% to -1.11%.

First: c1ccc(CN(CC2=NCCN2)c2ccccc2)cc1
Second: CCN(CC)CCOc1ccc(C(=C(Cl)c2ccccc2)c2ccccc2)cc1
The growth inhibition of the first is higher: 3.06% for the first, 1.14% for the second.

Compared with CCOc1ccc2ccccc2c1C(=O)N[C@@H]1C(=O)N2[C@@H]1SC(C)(C)[C@@H]2C(=O)O, COc1ccc2c(c1)c(CC(=O)OCC(=O)O)c(C)n2C(=O)c1ccc(Cl)cc1 is higher in growth inhibition: -10.4% for the first, 5.09% for the second.

Compared with N[C@@H]1CONC1=O, CC[C@@H]1C(=O)OC[C@@H]1Cc1cncn1C is lower in growth inhibition: 1.19% for the first, 0.518% for the second.

Compared with CCN1CCN(c2cc(-c3ccc(F)cc3)c3c(n2)CCCCCC3)CC1, C[C@@H]1CN(c2c(F)c(N)c3c(=O)c(C(=O)O)cn(C4CC4)c3c2F)C[C@H](C)N1 is lower in growth inhibition: 4.25% for the first, -0.838% for the second.

Work on C[C@@H]1O[C@@H]1P(=O)(O)O yielded a growth inhibition of 0.0548%.

System: SUDIPGXIII (diffuse intrinsic pontine glioma line)
Assay: as above
Settings: 33 µM
Summary of the method: as §1

First: Cc1ccc(-c2cc(C(F)(F)F)nn2-c2ccc(S(N)(=O)=O)cc2)cc1
Second: O=C(O)c1ccc(-n2nc(-c3ccccc3O)nc2-c2ccccc2O)cc1
The growth inhibition of the first is lower: 0.102% for the first, 0.207% for the second.

First: CC(C)(C)C(=O)OCOP(=O)(COCCn1cnc2c(N)ncnc21)OCOC(=O)C(C)(C)C
Second: Nc1nc2c(ncn2COC(CO)CO)c(=O)[nH]1
The growth inhibition of the first is higher: 3.59% for the first, 1.94% for the second.

First: NCCNCCNCCNCCN
Second: CCCCCCNC(=O)n1cc(F)c(=O)[nH]c1=O
The growth inhibition of the first is lower: 0.192% for the first, 2.43% for the second.

Compared with CC(=O)[C@H]1CC[C@H]2[C@@H]3CC=C4C[C@@H](O)CC[C@]4(C)[C@H]3CC[C@]12C, C=C1/C(=C\C=C2/CCC[C@]3(C)[C@@H]([C@H](C)CCCC(C)C)CC[C@@H]23)C[C@@H](O)C[C@@H]1O is higher in growth inhibition: 0.295% for the first, 0.72% for the second.

Going from CC[C@H](C)C(=O)O[C@H]1C[C@@H](C)C=C2C=C[C@H](C)[C@H](CC[C@@H]3C[C@@H](O)CC(=O)O3)[C@H]21 to CCOC(=O)C1=C[C@@H](OC(CC)CC)[C@H](NC(C)=O)[C@@H](N)C1, the growth inhibition rises from -0.657% to -0.397%.

Compared with CC(C)/N=c1\cc2n(-c3ccc(Cl)cc3)c3ccccc3nc-2cc1Nc1ccc(Cl)cc1, Cn1c(CNc2ccc(C(=N)N)cc2)nc2cc(C(=O)N(CCC(=O)O)c3ccccn3)ccc21 is lower in growth inhibition: 5.35% for the first, -0.457% for the second.

First: COc1ccc(O)cc1
Second: C=C[C@H]1CN2CC[C@H]1C[C@H]2[C@H](O)c1ccnc2ccc(OC)cc12
The growth inhibition of the first is higher: 0.564% for the first, -0.182% for the second.

Compared with C[C@@H](NCCCc1cccc(C(F)(F)F)c1)c1cccc2ccccc12, CC(=O)SCC(Cc1ccccc1)C(=O)NCC(=O)OCc1ccccc1 (stereo not drawn) is lower in growth inhibition: 0.33% for the first, -0.948% for the second.

First: NCCS(=O)(=O)O
Second: Cc1cc2c(cc1S(N)(=O)=O)S(=O)(=O)CCC2
The growth inhibition of the first is lower: -0.421% for the first, 1.65% for the second.

First: O=C(O)C1=CO[C@@H](O[C@@H]2O[C@H](CO)[C@@H](O)[C@H](O)[C@H]2O)[C@@H]2C(CO)=CC[C@H]12
Second: COc1cccc2c1C(=O)c1c(O)c3c(c(O)c1C2=O)C[C@@](O)(C(C)=O)C[C@@H]3O[C@H]1C[C@H](N)[C@H](O)[C@H](C)O1
The growth inhibition of the first is lower: -1.52% for the first, 66.3% for the second.

Going from O=C1[C@H](CC[C@H](O)c2ccc(F)cc2)[C@@H](c2ccc(O)cc2)N1c1ccc(F)cc1 to O=C(c1ccc(OCCN2CCCCC2)cc1)c1c(-c2ccc(O)cc2)sc2cc(O)ccc12, the growth inhibition rises from 0.864% to 2.77%.

Going from CCCCC(=O)N(Cc1ccc(-c2ccccc2-c2nnn[nH]2)cc1)[C@H](C(=O)O)C(C)C to CCOc1nc2cccc(C(=O)OCc3oc(=O)oc3C)c2n1Cc1ccc(-c2ccccc2-c2noc(=O)[nH]2)cc1, the growth inhibition rises from -8.43% to -1.75%.

First: O=c1[nH]cc(F)c(=O)[nH]1
Second: Nc1cccc2c1C(=O)N(C1CCC(=O)NC1=O)C2=O (stereo not drawn)
The growth inhibition of the first is higher: 2.68% for the first, -1.19% for the second.

First: CN(C)C/C=C/C(=O)Nc1cc2c(Nc3ccc(F)c(Cl)c3)ncnc2cc1O[C@H]1CCOC1
Second: COc1cc2nccc(Oc3ccc(NC(=O)C4(C(=O)Nc5ccc(F)cc5)CC4)cc3)c2cc1OC
The growth inhibition of the first is lower: 0.97% for the first, 2% for the second.

Compared with COc1cc(C(=O)NS(=O)(=O)c2ccccc2C)ccc1Cc1cn(C)c2ccc(NC(=O)OC3CCCC3)cc12, CC(C)CN(C[C@@H](O)[C@H](Cc1ccccc1)NC(=O)O[C@H]1CCOC1)S(=O)(=O)c1ccc(N)cc1 is higher in growth inhibition: 0.405% for the first, 0.567% for the second.

First: c1ccc(CN(CC2=NCCN2)c2ccccc2)cc1
Second: CCN(CC)CCOc1ccc(C(=C(Cl)c2ccccc2)c2ccccc2)cc1
The growth inhibition of the first is higher: 0.969% for the first, 0.221% for the second.

Going from CCOc1ccc2ccccc2c1C(=O)N[C@@H]1C(=O)N2[C@@H]1SC(C)(C)[C@@H]2C(=O)O to COc1ccc2c(c1)c(CC(=O)OCC(=O)O)c(C)n2C(=O)c1ccc(Cl)cc1, the growth inhibition falls from 2.26% to 1.16%.

Compared with N[C@@H]1CONC1=O, CC[C@@H]1C(=O)OC[C@@H]1Cc1cncn1C is lower in growth inhibition: 1.03% for the first, -11.1% for the second.

Going from CCN1CCN(c2cc(-c3ccc(F)cc3)c3c(n2)CCCCCC3)CC1 to C[C@@H]1CN(c2c(F)c(N)c3c(=O)c(C(=O)O)cn(C4CC4)c3c2F)C[C@H](C)N1, the growth inhibition falls from 2.42% to -0.539%.

C[C@@H]1O[C@@H]1P(=O)(O)O was tested, and the growth inhibition was 1.68%.
